Measured values as given in PubChem BioAssay AID1347136 (National Center for Advancing Translational Sciences (NCATS), 2019).
The other results are listed elsewhere or left out. Inconclusive results are not listed. The source made the active and inactive calls. Calls follow the shape of the dose curve; as a rule, active = well fitted inhibition curve with a large enough effect; inconclusive = small, poorly fitted or top-dose-only effect; inactive = no such curve, though single readings can be large or run the other way.

Test: qHTS of pediatric cancer cell lines to identify multiple opportunities for drug repurposing: Orthogonal 3D viability screen for SJ-GBM2 cells
Conditions: SJ-GBM2 3D spheroid viability, PI/Hoechst imaging, 72 h
From the text: Drug repurposing or repositioning has been offered as a strategy for drug development in oncology programs. This approach has special potential for childhood cancers and other rare or orphan diseases, where the expected return on new drug development has been a disincentive to pharmaceuticals. […] In this project we exploit the poly-pharmacology of drugs to discover new indications via phenotypic screening of a panel of 19 well-characterized cell lines derived from solid tumors seen in children and adolescents. The goal is to identify approved drugs with previously unrecognized anticancer properties that has the potential to reveal new mechanisms and biological processes involved in carcinogenesis or drug resistance. We employed a titration-based paradigm (quantitative high-throughput screening or qHTS), where all compounds were tested at multiple concentrations for their effect on cell viability. Concentration-response curves (CRCs) were derived directly from the primary screen, and both potency and efficacy values were used to identify compounds with robust bioactivity profiles. […] These two assays will be used to validate active compounds and assess the correlation of compound's potency in 2D vs 3D cultures on selected cell lines. Assay Submitter: Nathalia J. Martinez, National Center for Advancing Translational Sciences, National Institutes of Health, Rockville, MD, USA; email: natalia.martinez@nih.gov Shen, M et al. Quantitative high-throughput phenotypic screening of pediatric cancer cell lines identifies multiple opportunities for drug repurposing. Oncotarget 2017 Dec 19;9(4):4758-4772. PMID 29435139.
The cells were obtained from University of North Carolina (UNC), Pediatric Preclinical Testing Program (PPT), and Coriell Institute (CI). qHTS viability in 3D culture: Cells were assayed in phenol red-free growth media at a density of 1,000 cells/well, with the exception of Daoy, and SH-N-SH which were assayed at 1,500 cells/ well. Thirty muL of cells were dispensed into 384-well, ULA, round bottom plates (Corning) using a Multidrop dispenser. Plates were spun down at 1,000 rpm for 1 min and incubated at 37 degrees C, 5% CO2, under a humidified atmosphere for either 24 (Daoy) or 48 hours (all other cell lines) to allow spheroid formation. Ninety-two nanoliter of compounds and controls (neutral control DMSO or positive control bortezomib at final concentrations of 0.5 µM) were subsequently transferred via GNF Pintool. Plates were sealed using a breathable seal (Diversified Biotech, Dedham, MA) and incubated for 72 hours at 37 degrees C. Spheroid viability was first determined by high-content imaging using Hoechst 33342 and Propidium Iodide (PI, ThermoFisher Scientific), followed by addition of CellTiter-Glo 3D (Promega). Specifically, 3 µL/well of PBS containing a 1:500 dilution of both dyes was dispensed using Multidrop. Dyes were incubated for 1 hour before imaging using the Celigo Image Cytometer. Then, 20 µl of CellTiter-Glo 3D were added per well. Plates were incubated for 30 min at RT on a VWR microplate shaker (300 rpm) and analyzed for luminescence intensity using a ViewLux High-throughput CCD imager equipped with clear filters. Image analysis was done using the Celigo Tumorsphere 1+2+3 application software as previously described. Briefly, spheroids were first identified using bright-field image segmentation, and then the fluorescent intensities of PI and Hoechst 3342 were obtained using red (EX: 531/40 nm, EM: 629/53 nm) and blue (EX: 377/50 nm, EM: 470/22 nm) filters, respectively. The data were exported to Excel, and the average fluorescent intensities were used to calculate the ratio of PI over Hoechst, which was used to quantify viability. Percent activity based on neutral and positive control bortezomib was derived.
With `CC(NCc1ccc2c(c1)nc(NC(=O)c1ccc(-c3cn[nH]c3)s1)n2CC(C)(C)O)C(C)(C)C` (stereo unspecified) the Potency was 0.162 µM (active). For `CC[C@H]1CN2CCc3cc(OC)c(OC)cc3[C@@H]2C[C@@H]1C[C@H]1NCCc2cc(OC)c(OC)cc21`, the Potency was 0.0722 µM (active). For `COc1c(C)c2c(c(O)c1C/C=C(\C)CCC(=O)O)C(=O)OC2`, the Potency was 0.722 µM (active). For `CC1(C)O[C@@H]2C[C@@H]3[C@H]4C[C@@H](F)C5=CC(=O)C=C[C@]5(C)[C@@]4(F)[C@@H](O)C[C@]3(C)[C@]2(C(=O)CO)O1`, the Potency was 0.574 µM (active). With `CC[C@]1(O)C[C@@H]2CN(CCc3c([nH]c4ccccc34)[C@@](C(=O)OC)(c3cc4c(cc3OC)N(C)[C@H]3[C@@](O)(C(=O)OC)[C@H](OC(C)=O)[C@]5(CC)C=CCN6CC[C@]43[C@@H]65)C2)C1` the Potency was 0.0406 µM (active). In the case of `COC(=O)Nc1nc2ccc(Sc3ccccc3)cc2[nH]1`, the Potency is reported as 0.574 µM (active).
